Bioassay records (PubChem)
rCAG binder – molecules binding r(CAG) RNA repeats. r(CAG) RNA repeat, TO-PRO-1 dye displacement fluorescence. inhibition, % at 3 µM. 1.3% of 370,000 active. AID 651821;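 active = inhibition above the plate cutoff, the mean of all test compounds on that plate plus 3 SD, cut at about 35% in these data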;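 also: higher means more dye released from RNA so lower well fluorescence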
PG9 Ab binder – small molecules binding HIV-1 gp120 antibody PG9 | TR-FRET gp120-PG9 antibody binding | inhibition, % at 6.7 µM | 0.43% of 360,000 active | AID 624416; in the data active = inhibition above about 8.5%
Granule exo inh – blocks lytic granule exocytosis. TALL-104 LAMP-1 surface exposure, flow cytometry; cells stimulated with thapsigargin and PMA. inhibition, % at 10 µM. AID 651702. 0.66% of 360,000 active;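 active = inhibition above about 55%, limit read from the data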
ABCB6 inh MLPCN – inhibitors of human ABC transporter ABCB6; fluorescence ratio to DMSO, % at 10 µM; 0.19% of 360,000 active; Q9NP58; K562-ABCB6 porphyrin accumulation, flow cytometry, 1 h; active compounds read low;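 active = fluorescence ratio to DMSO below 75%, the collection mean minus 3 SD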;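 also: signal is porphyrin accumulated inside mitochondria; lower ratio means ABCB6 inhibition with less porphyrin fluorescence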
Target sequence (Q9NP58 whole entry, looked up): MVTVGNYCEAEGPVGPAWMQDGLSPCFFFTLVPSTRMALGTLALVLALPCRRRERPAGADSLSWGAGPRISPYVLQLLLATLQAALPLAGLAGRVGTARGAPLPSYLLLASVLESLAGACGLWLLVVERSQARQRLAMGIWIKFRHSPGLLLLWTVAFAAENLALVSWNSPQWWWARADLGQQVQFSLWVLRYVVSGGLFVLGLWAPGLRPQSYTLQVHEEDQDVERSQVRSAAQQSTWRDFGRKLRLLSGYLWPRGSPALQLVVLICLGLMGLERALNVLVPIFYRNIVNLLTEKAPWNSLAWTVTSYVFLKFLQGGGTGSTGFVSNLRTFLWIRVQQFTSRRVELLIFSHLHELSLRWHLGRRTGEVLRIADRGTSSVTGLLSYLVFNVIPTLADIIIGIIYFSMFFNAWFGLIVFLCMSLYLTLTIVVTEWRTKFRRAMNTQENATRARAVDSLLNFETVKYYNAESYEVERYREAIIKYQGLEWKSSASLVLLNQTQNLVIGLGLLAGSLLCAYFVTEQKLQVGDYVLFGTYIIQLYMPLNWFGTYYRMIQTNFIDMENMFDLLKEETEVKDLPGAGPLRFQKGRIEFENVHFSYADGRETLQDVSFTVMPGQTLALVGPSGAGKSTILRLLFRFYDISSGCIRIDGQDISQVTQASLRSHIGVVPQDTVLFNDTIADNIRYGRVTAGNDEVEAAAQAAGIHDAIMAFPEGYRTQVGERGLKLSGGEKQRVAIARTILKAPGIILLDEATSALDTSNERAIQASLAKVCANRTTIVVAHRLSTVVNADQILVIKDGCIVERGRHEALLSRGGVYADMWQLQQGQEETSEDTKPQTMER
Large screens that a line does not name were inactive. A selection: hits, their analogues and other compounds. The true share with any hit is near 2.5%.

C[C@@]12C(=O)Nc3cc(F)c(F)cc3C(=O)N1[C@H]1c3cc(Cl)ccc3OC[C@@H]1[C@@H]2c1ccccc1	none (no result: rCAG binder, PG9 Ab binder)
O=C(Nc1nc(-c2ccccc2)cs1)c1ccc(N2CCOCC2)c([N+](=O)[O-])c1	Granule exo inh 84 (no result: rCAG binder, PG9 Ab binder)
CCN(CC)S(=O)(=O)c1ccc(NC(=O)COC(=O)c2ccc(Br)o2)cc1	none
COc1ccc(CCC(=O)Nc2ccc(S(=O)(=O)Nc3nccc(C)n3)cc2)cc1	none
CN1CCN(c2ccc(NC(=O)c3ccc(-c4ccc(Br)cc4)o3)cc2)CC1	Granule exo inh 76
CCc1ccc(S(=O)(=O)Nc2ccc(O)c3c(=O)cc(-c4ccccc4Cl)oc23)cc1	Granule exo inh 76
O=C(N/N=C/c1ccc(OC(=O)c2ccc([N+](=O)[O-])cc2)cc1)c1cccnc1	none
COc1ccccc1C(=O)NCCn1ccc2ccccc21	none
CC(/C=C/c1ccc(O)cc1)=NNc1ccccc1	Granule exo inh 59.0
COc1ccc(C(C)=O)cc1CSc1nnc(-c2ccc(Cl)cc2)n1-c1ccccc1	Granule exo inh 73.1
CCCCOc1ccc(NC(=O)Cn2c(=O)ccc3c(C)cc(C)nc32)cc1	PG9 Ab binder 9.0
O=C(NC1CCCCC1)C(c1cccc2ccccc12)n1c(=O)c(-c2ccco2)nc2ccccc21 (configuration not stated)	rCAG binder 35.3 (no result: ABCB6 inh MLPCN)
Cc1cc(C)c2c(-n3cccc3)c(C(=O)NNS(=O)(=O)c3ccc(Cl)cc3)sc2n1	rCAG binder 35
O=C(O)C1C2C=CC(O2)C1C(=O)Nc1ccc(S(=O)(=O)Nc2ccccc2)cc1 (configuration not stated)	Granule exo inh 102
O=C1C=C(NCc2ccccc2)c2ccccc2C1=O	Granule exo inh 82
O=C(Nc1ccc2nc(-c3ccco3)c(-c3ccco3)nc2c1)N1CCN(c2ccccn2)CC1	rCAG binder 44
COc1cc(/C=N/NC(=O)c2cccnc2)ccc1OC(=O)c1ccc([N+](=O)[O-])cc1	Granule exo inh 76.0
CCOc1ccc(/C=C/[N+](=O)[O-])c2ccccc12	Granule exo inh 101.5 (no result: rCAG binder, PG9 Ab binder)
CCCN1C(=O)c2n[nH]c(C)c2C1c1ccc(Br)cc1 (configuration not stated)	none (no result: Granule exo inh, ABCB6 inh MLPCN)
CCOC(=O)C1=C(C)N=c2s/c(=C/c3ccccc3)c(=O)n2C1c1ccc(OC)c(OC)c1 (configuration not stated)	none
S=C(Nc1ccc(Cl)cc1)NC1CCN(Cc2ccccc2)CC1	Granule exo inh 69
COc1cccc(/C=N/NC(=S)NCCc2ccccc2)c1	Granule exo inh 58
Cc1ccc([C@@H]2CC=C(C(=O)O)CN2S(=O)(=O)c2ccccc2C)cc1	none
O=C(O)CCCN1C(=O)/C(=C\c2ccc(-c3nc4ccccc4s3)o2)SC1=S	Granule exo inh 76
CCCCNC(=O)c1onc(CSc2ccc(Cl)cc2)c1C(=O)NCCCC	Granule exo inh 70
COC(=O)c1ccc(=O)c2nc3/c(=C/O)c(O)cc(=O)c3[nH]c12	rCAG binder 69.0
Cc1ccc(NC(=O)C2(C)CCN2C(=O)C2(c3ccc(Cl)cc3)CC2)cc1 (configuration not stated)	none
O=C(CCCN1C(=O)/C(=C/c2ccc3c(c2)OCO3)SC1=S)Nc1cccc(C(=O)O)c1	rCAG binder 51
C[C@@H]1CN([C@H](C)CO)C(=O)CCCn2nncc2CO[C@@H]1CN(C)S(=O)(=O)c1ccc2c(c1)OCCCO2	none
COc1ccc2ncc(S(=O)(=O)c3ccccc3)c(N3CCN(c4ccccc4)CC3)c2c1	none
CCOc1cc(CNC(=O)CCCn2c(=O)c3cccn3c3cccnc32)cc(OCC)c1OCC	none
CN=CC1=C(O)c2ccccc2C1=O	none
Cc1occc1-c1nnc(SCC(=O)NC2CCCCC2C)o1 (configuration not stated)	none
CCCCCCC(=O)N(O)C1CC(=O)N(c2ccc(Cl)cc2)C1=O (configuration not stated)	Granule exo inh 72
CCOc1ccc(C(C)NC(=O)c2ccc3c(c2)NC(=O)C(C)S3)cc1OCC (configuration not stated)	none
COc1ccc(C(NC(=O)/C=C\c2ccco2)c2ccc(OC)c(OC)c2)cc1 (configuration not stated)	ABCB6 inh MLPCN 61
COc1ccc(/C=N/NC(=O)c2cccnc2)cc1COc1ccc([N+](=O)[O-])cc1	Granule exo inh 61.1
CC1CCN(S(=O)(=O)c2ccc3c(c2)C(=NO)c2cc(S(=O)(=O)N4CCC(C)CC4)ccc2-3)CC1	ABCB6 inh MLPCN 70
Nc1ccccc1Sc1nc2ccccc2[nH]1	Granule exo inh 61.2
CCOc1ccc(N(CC(=O)Nc2c(C)n(C)n(-c3ccccc3)c2=O)S(=O)(=O)c2cccs2)cc1	none (no result: PG9 Ab binder, Granule exo inh, ABCB6 inh MLPCN)
CCc1nnc(NS(=O)(=O)c2ccc(NC(=O)c3ccccc3)cc2)s1	none
CCn1cc(C(=O)O)c(=O)c2cc(F)c(N/N=C/c3ccccc3[N+](=O)[O-])cc21	Granule exo inh 72.0
CC(=O)NC12CC3CC(C1)CC(C(=O)Nc1cccc(S(=O)(=O)N4CCCCCC4)c1)(C3)C2	none
CC(C)CNS(=O)(=O)c1ccc(CCC(=O)NCCc2ccccc2)cc1	none
CC1(C(=O)NS(=O)(=O)c2cccc(C#N)c2)CCN1C(=O)Cc1ccccc1 (configuration not stated)	none
CCc1ccc(-c2cc3c(=O)n(CC(=O)NCCCN4CCC(Cc5ccccc5)CC4)nc(C)n3n2)cc1	none
Cc1ccc(S(=O)(=O)Cc2cc(F)c([N+](=O)[O-])cc2[N+](=O)[O-])cc1	Granule exo inh 72 (no result: rCAG binder, PG9 Ab binder)
CCOC(=O)C1=C(C(=O)OCC)C2N(Cc3ccc(C#N)cc3)c3ccccc3[C@@]23C[C@@H](C(=O)OC)N(S(=O)(=O)c2c(C)noc2C)C3=N1 (some centres not stated)	none (no result: Granule exo inh, ABCB6 inh MLPCN)
CCCSC1=C(C#N)C(c2cccs2)CC(=O)N1 (configuration not stated)	Granule exo inh 90
CN(C)C(CNc1ccc(C(F)(F)F)cc1[N+](=O)[O-])c1ccccc1 (configuration not stated)	Granule exo inh 74
Cc1ccc(NC(=O)c2ccc(NCCCN3CCC(C)CC3)c([N+](=O)[O-])c2)cc1F	Granule exo inh 68
CCN1CCN(c2ccc(S(=O)(=O)N3CCOCC3)cc2NC(=O)C(C)Oc2ccc(Cl)cc2)CC1 (configuration not stated)	none
COc1ccc2c(c1)CN1C(=O)N(C3CCCC3)S(=O)(=O)CC21 (configuration not stated)	none (no result: PG9 Ab binder, Granule exo inh, ABCB6 inh MLPCN)
COc1ccc(-n2nnnc2SCC(=O)NNC(=O)c2ccc([N+](=O)[O-])cc2)cc1	ABCB6 inh MLPCN 69
Cc1ccc(-n2ncc(C(=O)Nc3cc(Cl)cc(Cl)c3)c2C2CCNCC2)cc1C	Granule exo inh 88
FC(F)(F)c1cc(Cl)c2nc(-c3cccc(Cl)c3)c(Cc3cccc(Cl)c3)n2c1	none
Cc1cccc(N(Cc2cc3ccccc3[nH]c2=O)S(=O)(=O)c2ccccc2)c1	none
C=CCN1[C@H](C)COc2cc(F)ccc2S1(=O)=O	none (no result: PG9 Ab binder, Granule exo inh, ABCB6 inh MLPCN)
COc1cc(/C=C/C(=O)c2ccc(NS(=O)(=O)c3ccc(C)cc3)cc2)cc(OC)c1O	rCAG binder 47
O=[N+]([O-])c1ccc(N/N=C/c2ccccc2O)cc1	Granule exo inh 65
O=C(O)c1cc(NC(=O)c2ccc(Br)cc2)cc(NC(=O)c2ccc(Br)cc2)c1	rCAG binder 80
CCCC(=O)N(CCN1CCOCC1)c1nc2c(F)cc(F)cc2s1	none
